{"source": "PubChem BioAssay (NCATS)", "note": "Records with an inconclusive call do not appear. Unmarked numbers belong to inactive results. Active and inactive are the calls of the source. Calls follow the shape of the dose curve; as a rule, active = well fitted inhibition curve with a large enough effect; inconclusive = small, poorly fitted or top-dose-only effect; inactive = flat fitted curve, though single readings scatter. Potency is read from the fitted curve at half-maximal effect.", "data": [{"system": "Zika virus NS2B-NS3 protease", "experiment": "Primary screen GU AMC qHTS for Zika virus inhibitors (AID 1347154); also: nearly all actives have a fitted effect of over 70% in size;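 as to activity change, negative = inhibition: 0% = no-inhibitor control and -100% = no-enzyme control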", "conditions": "Zika NS2B-NS3 unlinked protease, AMC fluorogenic substrate; series mostly up to 54.1 µM; activity change, negative = inhibition: at the top concentration", "excerpt": "Avindra Nath, Ph.D., National Institute of Neurological Disorders and Stroke (NINDS), Bethesda, MD\nRadhakrishnan Padmanabhan, Ph.D., Georgetown University (GU), Washington D.C.\nZika Virus causes congenital defects, including microcephaly and is associated with Guillain-Barre syndrome, eningoencephalitis and myelitis in infected adult. […] Using a target-based approach, we hope to establish a screening paradigm to uncover novel, cell-active NS2B-NS3 protease (Zika Virus) specific inhibitors from NCATS' collection of small molecules using qHTS.\nEarly Translation Branch (ETB)\nNational Center for Advancing Translational Sciences (NCATS), Rockville, MD\nNational Institute of Health (NIH), Bethesda, Maryland\nPadmanabhan lab provided the NS2B hydrophilic domain and NS3 protease domain in a noncovalent complex used for the unlinked assay. Control compound aprotinin is obtained from Thermo Scientific (#78432; Waltham, Massachusetts). NS2B-NS3 AMC substrate (Bz-Nle-Lys-Arg-Arg-AMC; Nle-KRR-AMC) purchased from Bachem (#I-1995; Torrance, CA). Ac-VKTGKR-AMC purchased from Genscript or Bachem, Ac-FAAGKR-AMC purchased from Genscript, Ac-GLVKRR-AMC purchased from Genscript, Ac-LKKR-AMC purchased from Genscript.\nGU AMC unlinked NS2B-NS3 protease qHTS protocol\nBriefly, 3 microL of Zika virus unlinked NS2B-NS3 protease (25 nM for linked final concentration), in assay buffer (10 mM Tris-HCl pH 8.0 with 0.01% Tween 20) was dispensed into a 1,536-well solid-bottom black plate (Greiner Bio One, Monroe, NC). […] Plates were then read immediately on a ViewLux High-throughput CCD imager (PerkinElmer, Waltham, MA) equipped with standard UV fluorescence optics (340(30) nm excitation, 450(20) nm emission) then incubated (room temperature, protected from light) for 15 minutes (~20% conversion). The change in fluorescence intensity over the 15-minute reaction period was normalized against no-inhibitor and no-enzyme controls and the resulting percent inhibition data were fitted to a 4-parameter Hill equation. Aprotinin was used as the intraplate control.", "values": [{"molecule": "COc1cc(C(C)C)c2c(c1)S(=O)(=O)N(COc1cc(=O)n3cccc(OCCN4CCCCC4)c3n1)C2=O", "Potency": "inactive"}, {"molecule": "CS(=O)(=O)c1ccc(-c2cnc(N)c(C(=O)Nc3ccccc3)n2)cc1", "activity change, negative = inhibition": "762%"}, {"molecule": "CN(C)c1nc(Cc2ccc(NC(=O)c3ccc4ccccc4c3)cc2)nc(Cl)c1CC(=O)O", "activity change, negative = inhibition": "-15.4%"}, {"molecule": "NC(=O)c1cccc2cn(-c3ccc([C@@H]4CCCNC4)cc3)nc12", "Potency": "24.1 µM (active)"}, {"molecule": "CC(C)(O)c1cc2nc(-c3cnc(N)nc3)nc(N3CCOCC3)c2s1", "activity change, negative = inhibition": "-6.76%"}, {"molecule": "N#Cc1c(O)c2c(-c3ccc(-c4ccccc4O)cc3)csc2[nH]c1=O", "Potency": "8.57 µM (active)"}, {"molecule": "CCC1=C[C@@H]2CN(C1)Cc1c([nH]c3ccccc13)[C@@](C(=O)OC)(c1cc3c(cc1OC)N(C)[C@@H]1[C@@](O)(C(=O)OC)[C@H](OC(C)=O)[C@]4(CC)C=CCN5CC[C@]31[C@@H]54)C2", "activity change, negative = inhibition": "8.06%"}, {"molecule": "Cc1ccc(NC(=O)C2(c3ccc4c(c3)OC(F)(F)O4)CC2)nc1-c1cccc(C(=O)O)c1", "activity change, negative = inhibition": "3.08%"}, {"molecule": "Nc1nc(NCCNc2ncc(-n3ccnc3)c(-c3ccc(Cl)cc3Cl)n2)ccc1[N+](=O)[O-]", "activity change, negative = inhibition": "1.67%"}, {"molecule": "CC(C)=CCCC(C)=CCCC(C)=CCSc1ccccc1C(=O)O", "Potency": "13.6 µM (active)"}, {"molecule": "Fc1cc(-c2cccc3ncc(-c4cnn(C5CCNCC5)c4)nc23)cc(F)c1CN1CCOCC1", "activity change, negative = inhibition": "-6.63%"}, {"molecule": "O=C(O)CO.[NH2-].[NH2-].[Pt+2]", "activity change, negative = inhibition": "13.1%"}, {"molecule": "COc1c(N2C[C@@H]3CCCN[C@H]3C2)c(F)cc2c(=O)c(C(=O)O)cn(C3CC3)c12", "Potency": "30.4 µM (active)"}, {"molecule": "O=C(NC1CCNCC1)c1[nH]ncc1NC(=O)c1c(Cl)cccc1Cl", "activity change, negative = inhibition": "-0.642%"}, {"molecule": "C=CC(=O)Nc1cccc(Oc2nc(Nc3ccc(N4CCN(C)CC4)cc3OC)ncc2Cl)c1", "activity change, negative = inhibition": "11.7%"}, {"molecule": "COC(=O)Nc1ccc(-c2nc(N3CCOCC3)c3cnn(C4CCN(Cc5cccnc5)CC4)c3n2)cc1", "activity change, negative = inhibition": "9.64%"}, {"molecule": "CC=CC1=C(C(=O)O)N2C(=O)[C@H](NC(=O)[C@H](N)c3ccc(O)cc3)[C@@H]2SC1", "activity change, negative = inhibition": "7.45%"}, {"molecule": "CC[C@H](CO)Nc1nc(NCc2ccccc2)c2ncn(C(C)C)c2n1", "Potency": "inactive"}, {"molecule": "C[C@]12CC[C@H](O)CC1=CCC1C2CC[C@]2(C)C(n3cnc4ccccc43)=CCC12", "note": "(stereo not given in full)", "activity change, negative = inhibition": "-4.14%"}, {"molecule": "COc1ccc(-n2nc(C(N)=O)c3c2C(=O)N(c2ccc(N4CCCCC4=O)cc2)CC3)cc1", "activity change, negative = inhibition": "-2.28%"}, {"molecule": "Cc1cc(Nc2cc(CN3CCOCC3)c3nc(C)c(Cc4ccc(Cl)cc4F)n3n2)n[nH]1", "activity change, negative = inhibition": "6.05%"}, {"molecule": "O=C(O)[C@H](Cc1c[nH]c2ccccc12)N1C(=O)c2ccccc2C1=O", "activity change, negative = inhibition": "14.3% [at 104 µM]"}, {"molecule": "O=C1CCC[C@@H]2[C@H]3CCC[N+]4([O-])CCC[C@@H](CN12)[C@@H]34", "note": "(stereo not given in full)", "activity change, negative = inhibition": "-2.54%"}, {"molecule": "CC(C)c1ccccc1Cc1cc(C(=O)Nc2ccc(S(=O)(=O)c3ccccc3C(C)(C)C)cc2)c(O)c(O)c1O", "Potency": "17.1 µM (active)"}, {"molecule": "COCCOc1ccc2c(c1)ncn2-c1ccc2cccc(N3CCC(N)CC3)c2n1", "activity change, negative = inhibition": "3.57%"}, {"molecule": "Clc1cccc(-n2nnnc2NCc2ccccc2Oc2ccccn2)c1Cl", "activity change, negative = inhibition": "9.78%"}, {"molecule": "COC(=O)Nc1nc2ccc(C(=O)c3ccc(F)cc3)cc2[nH]1", "activity change, negative = inhibition": "-4.57%"}, {"molecule": "CNC(=O)c1ccc(N2C(=S)N(c3cnc(C#N)c(C(F)(F)F)c3)C(=O)C23CCC3)cc1F", "activity change, negative = inhibition": "9.04%"}, {"molecule": "Cc1cc(Nc2cc(NC(=O)c3c(Cl)cccc3Cl)ccn2)nc(N)n1", "activity change, negative = inhibition": "11.4%"}, {"molecule": "C[C@H]1C[C@@H]2[C@@H]([C@@H](O)C[C@@]3(C)[C@H]2CC[C@]3(O)C(=O)CO)[C@@]2(C)C=CC(=O)C=C12", "activity change, negative = inhibition": "-7.31%"}, {"molecule": "COc1cc2nccc(Oc3ccc(NC(=O)C4(C(=O)Nc5ccc(F)cc5)CC4)cc3)c2cc1OC", "activity change, negative = inhibition": "5.41%"}, {"molecule": "COc1ccc2c(OCc3nnc4ccc(-c5ccccc5)nn34)ccnc2c1", "activity change, negative = inhibition": "15.4%"}, {"molecule": "CCC(=C(c1ccccc1)c1ccc(OCCN(C)C)cc1)c1ccccc1", "activity change, negative = inhibition": "3.06%"}, {"molecule": "COCCn1c2c([n+](Cc3cnccn3)c1C)C(=O)c1ccccc1C2=O", "activity change, negative = inhibition": "-6.57%"}, {"molecule": "CC(C)(C)c1cc(NC(=O)Nc2ccc(-c3cn4c(n3)sc3cc(OCCN5CCOCC5)ccc34)cc2)no1", "activity change, negative = inhibition": "-0.638%"}, {"molecule": "c1cc(-c2cnn3cc(-c4ccc(OCCN5CCCCC5)cc4)cnc23)ccn1", "activity change, negative = inhibition": "-21.5%"}, {"molecule": "CCOC(=O)C1=C(C)NC2=C(C(=O)CC(C)(C)C2)C1c1ccc(-c2ccccc2)cc1", "note": "(stereo not given)", "Potency": "17.1 µM (active)"}, {"molecule": "COc1ccc(CC2c3cc(OC)c(OC)cc3CC[N+]2(C)CCC(=O)OCCCCCOC(=O)CC[N+]2(C)CCc3cc(OC)c(OC)cc3C2Cc2ccc(OC)c(OC)c2)cc1OC", "note": "(stereo not given)", "activity change, negative = inhibition": "4.96% [at 6.83 µM]"}, {"molecule": "Nc1cc(C(F)(F)F)c(-c2cc(N3CCOCC3)nc(N3CCOCC3)n2)cn1", "activity change, negative = inhibition": "-7.04%"}, {"molecule": "NC(=O)c1c(OCc2c(F)cc(Br)cc2F)nsc1NC(=O)NCCCCN1CCCC1", "activity change, negative = inhibition": "2.11%"}]}]}
